From PubChem
In the library only some 2.4% were active in any assay of this set; here they are far more common.
Arbovirus inh: blocks arbovirus infection. AID 1251. arbovirus infection cell-based antiviral screen. inhibition, % at 10 µM. hit rate 0.37% among 200,000; in the data active = inhibition above about 30%
MEKK3 PB1 HTS: MEKK3-MEK5 PB1 interaction, increase or decrease; Q99759; hit rate 1.4% among 290,000; bead-based flow cytometry, Alexa488-MEK5 binding to MEKK3; actives lie on both sides; 0 = blocked by unlabeled MEK5, 100 = vehicle; binding response (% of control), % at 10 µM;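 active = binding response more than 3 SD above or below the average of its plate-row segment, actives on both sides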;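 note: Alexa488 bead fluorescence after subtracting the streptavidin-only scavenger bead signal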
Target sequence (Q99759 whole entry, looked up): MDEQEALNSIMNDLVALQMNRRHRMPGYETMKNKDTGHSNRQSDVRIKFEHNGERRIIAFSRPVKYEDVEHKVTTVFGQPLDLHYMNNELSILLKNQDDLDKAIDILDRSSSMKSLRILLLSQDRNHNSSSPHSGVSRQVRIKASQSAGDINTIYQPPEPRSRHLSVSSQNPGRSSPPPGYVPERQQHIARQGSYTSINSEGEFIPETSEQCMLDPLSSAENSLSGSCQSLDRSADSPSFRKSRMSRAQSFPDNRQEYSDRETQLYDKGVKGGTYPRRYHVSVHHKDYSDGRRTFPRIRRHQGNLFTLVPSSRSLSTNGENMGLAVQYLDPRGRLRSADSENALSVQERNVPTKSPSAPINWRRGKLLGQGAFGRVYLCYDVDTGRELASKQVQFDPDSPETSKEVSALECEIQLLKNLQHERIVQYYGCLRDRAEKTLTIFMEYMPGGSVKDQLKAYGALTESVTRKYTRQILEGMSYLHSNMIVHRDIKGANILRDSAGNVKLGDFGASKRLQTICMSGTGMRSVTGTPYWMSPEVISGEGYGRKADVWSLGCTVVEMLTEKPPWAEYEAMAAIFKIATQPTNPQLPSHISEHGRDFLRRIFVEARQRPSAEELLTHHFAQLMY
MEKK2 mut-MEK5: signal of MEK5 binding to mutant human MEKK2 PB1 domain | percent response, % at 10 µM | hit rate 0.35% among 290,000 | AID 1530 | bead flow cytometry, Alexa488-MEK5 binding to MEKK2 mutant; in the data active = percent response above about 24%, passing the limit was not always enough
MEKK2wt PB1 HTS: raises or lowers MEK5 binding to wildtype human MEKK2 PB1 domain. Q9Y2U5. binding response (% of control), % at 10 µM. bead flow cytometry, Alexa488-MEK5 binding to MEKK2 WT; actives lie on both sides. hit rate 1.1% among 290,000. AID 1531; in the data active = binding response below about 67% or above about 130%
Pf gametocyte: P. falciparum stage V gametocyte viability inhibition | P. falciparum stage V gametocytes, ATP luminescence, 24 h | inhibition, % at 10.9 µM | hit rate 0.065% among 150,000;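 active = inhibition above the mean plus 3 SD of compounds within the control limits, set per campaign, cut at about 38% in these data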
MEKK2wt confirm: raises or lowers MEK5 binding to wildtype human MEKK2, retest. shares compounds with MEKK3 PB1 HTS. bead flow cytometry, Alexa488-MEK5 binding to MEKK2 WT; actives lie on both sides. binding response (% of control), % at 10 µM. hit rate 2.4% among 5,900. AID 1892; in the data active = binding response below about 16% or above about 210%; inactive = in between
MEKK2mut confirm: signal of MEK5 binding to mutant human MEKK2, retest; shares compounds with MEKK3 PB1 HTS; bead flow cytometry, Alexa488-MEK5 binding to MEKK2 mutant; percent response, % at 10 µM; hit rate 2% among 5,900; AID 1893; in the data active = percent response mostly above about 71%, no sharp cut-off; inactive = mostly below about 38%;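 note: higher means compound restores mutant binding toward wildtype level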
MEKK3 confirm: confirmation of inhibitors of MEK5 binding to human MEKK3; shares compounds with MEKK3 PB1 HTS; bead flow cytometry, Alexa488-MEK5 binding to MEKK3; stronger effect = lower value; binding response (% of control), % at 10 µM; hit rate 1.8% among 5,900;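 active = binding response below 72% of control, or above a set upper limit, though filed actives all read lower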
Hits are given with their value; 0 = inactive; - = not tested or not shown; [ ] = dose if it differs, or a comment.

SMILES | Arbovirus inh | MEKK3 PB1 HTS | MEKK2 mut-MEK5 | MEKK2wt PB1 HTS | Pf gametocyte | MEKK2wt confirm | MEKK2mut confirm | MEKK3 confirm
CCCC(=O)Nc1ccc2nc(SCC(=O)Nc3ccc(N4CCOCC4)c(Cl)c3)sc2c1 | 0 | - | - | - | - | - | - | -
CCCCn1c(-c2ccc(C(C)(C)C)cc2)nc2cc3[nH]c(=O)c(C(C)C)nc3cc21 | - | 0 | 0 | 69[inhibitor] | 0 | 0 | 0 | 0
Cc1ccc(C)c(-c2ccc(=O)n(Cc3ccc(F)cc3Cl)n2)c1 | - | 128 | 34 | 0 | - | 0 | 0 | 0
CCOc1cc(CNCc2ccncc2)cc(Br)c1OCc1ccc(F)cc1 | 0 | 0 | 0 | 142 | 0 | 0 | 0 | 0
CC#CC[N+](C)(C)CCCCCCCCCC | - | 0 | 0 | 0 | 0 | - | - | -
O=C(O)CCCCCNC(=O)C(=O)C1C(=O)Nc2ccccc21 (centres undefined) | - | 0 | 0 | 0 | 0 | - | - | -
CN1CCN(c2ccc(Cl)cc2NC(=O)/C=C/c2cccc(F)c2)CC1 | 0 | 0 | 0 | 149 | 0 | 0 | 0 | 0
Cc1ccc2cc(CN(C(=O)c3ccco3)c3ccccc3)c(=O)[nH]c2c1 | 0 | 0 | 0 | 0 | - | - | - | -
CCCCCc1cc(=O)oc2c(C(CCN3CCN(c4ccccc4)CC3)c3ccc4c(c3)OCO4)c(OC)cc(OC)c12 (centres undefined) | - | 0 | 0 | 0 | 0 | - | - | -
COc1ccc(CCNCC(O)COc2ccc(Cl)cc2)cc1OC (centres undefined) | - | 0 | 0 | 0 | - | - | - | -
COc1cc(-c2ccc3c(=O)c4ccccc4n(C)c3c2)cc(OC)c1OC | - | 0 | 0 | 0 | 0 | - | - | -
O=[N+]([O-])c1c(NCCCO)cc(SCc2ccco2)c2nonc12 | 0 | 0 | 0 | 0 | 0 | - | - | -
O=S(=O)(NCc1cccnc1)c1ccc(Cl)cc1 | - | 0 | 0 | 0 | 0 | - | - | -
Oc1ccccc1-c1nc(NCc2ccco2)c2ccccc2n1 | 0 | 0 | 0 | 0 | 0 | - | - | -
CCCCn1cc(SCC(=O)O)c2ccccc21 | 0 | -1.0[inhibitor] | 0 | -1.0[inhibitor] | 0 | 0 | 0 | 0
CCN1C(=O)c2cccc3c(S(=O)(=O)Nc4ncccc4C)ccc1c23 | 0 | 82[inhibitor] | 0 | 0 | - | 0 | 0 | 0
CC1(c2nnc(-c3ccccc3)o2)CC(c2ccncc2)=NO1 (centres undefined) | - | 0 | 0 | 0 | - | - | - | -
N#Cc1ccsc1NC(=O)CN1CCN(c2ccccc2O)CC1 | 0 | 64[inhibitor] | 0 | 0 | 0 | 0 | 0 | 0
CCOc1ccc2nc(N(CCCN(C)C)C(=O)c3ccc4c(c3)CCCC4)sc2c1 | - | 0 | 26 | 158 | - | 0 | 0 | 0
O=C(CCCc1ccccc1)Nc1nccs1 | - | - | - | - | 0 | - | - | -
Cc1nnc(SCC(=O)NNC(=O)c2ccccc2)n1-c1ccccc1 | 0 | 0 | 0 | 0 | 0 | - | - | -
COc1ccc(OC)c(NC(=O)NCCc2cccc(Cl)c2)c1 | 0 | 0 | 0 | 0 | 0 | - | - | -
Cc1cc(C)nc(SCCC(=O)N2CCOCC2)n1 | 0 | 123 | 0 | 0 | 0 | 0 | 0 | 0
COc1cc(C(CCN2CCOCC2)c2c(OC)cc(OC)c3c(C)cc(=O)oc23)cc(OC)c1OC (centres undefined) | - | 0 | 0 | 0 | 0 | - | - | -
Cc1cc(NC(=O)C2CC(=O)N(c3ccc(F)cc3)C2)no1 (centres undefined) | - | 0 | 0 | 0 | - | - | - | -
SMILES | Arbovirus inh | MEKK3 PB1 HTS | MEKK2 mut-MEK5 | MEKK2wt PB1 HTS | Pf gametocyte | MEKK2wt confirm | MEKK2mut confirm | MEKK3 confirm
Nc1ccc(OCCCc2c(N)nc(N)nc2N)cc1 | - | 82[inhibitor] | 0 | 0 | - | 0 | 0 | 0
Cc1ccc(S(=O)(=O)NC(=O)N(C)C2CCCCC2)cc1 | - | 130 | 0 | 0 | 0 | 0 | 0 | 0
CN(CCS(=O)(=O)c1ccc(Cl)cc1)Cc1cccnc1 | - | 138 | 0 | 0 | 0 | 0 | 0 | 0
CCN(CC(=O)Nc1cccc(C#N)c1)CC(=O)Nc1cccc(OC)c1 | 0 | 0 | 0 | 0 | 0 | - | - | -
COc1ccc(NC(=S)N2CCCC2)cc1 | 0 | 59[inhibitor] | 0 | 0 | - | 0 | 0 | 0
CN(Cc1nccs1)C(=O)C1CCC(=O)N(CCCc2ccccc2)C1 (centres undefined) | - | 0 | 0 | 0 | - | - | - | -
COc1ccc2cnnc(SCC(=O)Nc3ccc(C(=O)O)cc3)c2c1OC | 0 | 143 | 0 | 0 | 0 | 0 | 0 | 0
COc1ccc(CNC[C@@H](CCCCN(C)Cc2ccc(OC)cc2)N2C[C@H](c3ccccc3)N(CCc3ccc(Cl)c(Cl)c3)C(=O)C2=O)cc1 | 0 | 0 | 94 | 236 | - | 240 | 100 | 0
